Assay [1] can be described thus: CCTE_Mundy_HCI_hNP1_Casp3_7: CCTE's Caspase-Glo 3/7 Assay in human neuroprogenitor cells for Apoptosis, Mundy Lab (AID 2284240). The method, boiled down: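 Luminescent caspase-3/7 readout, 26.5 h post-dose, in human neural progenitor cells from WA09 embryonic stem cells. Cells grew 40–44 h at 37 °C, 5% CO2 before chemical addition. Activity analysed as signal increase over DMSO baseline.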

The nature of assay [2]: CCTE_Mundy_HCI_hNP1_CellTiter: CCTE's Cell Titer-Glo 2 Assay in human neuroprogenitor cells for Viability, Mundy Lab (AID 2284241; active = hit-call score of the fitted dose curve at least 0.9, where 1 is the maximum;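 as to AC50: a hit is a drop in ATP luminescence versus DMSO meaning reduced viability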). The method, boiled down: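 Viability read as luminescent ATP content (CellTiter-Glo, 30 min room temperature) twenty-four hours after dosing, relative to DMSO. Cells: WA09-derived hNP1 neuroprogenitors on poly-L-ornithine/laminin, plated 40 to 44 hours before chemical.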
For orientation: In ATP-based viability assays light output follows the ATP content of the culture.

Assay [3] is described as follows: CCTE_Mundy_HCI_Cortical_Synap_Neur_Matur_NeuronCount: CCTE's Synaptogenesis and Neurite Maturation Assay in rat cortical cells for Neuron Count, Mundy Lab (AID 2284242; active = hit-call score of the fitted dose curve at least 0.9, where 1 is the maximum;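 as to AC50: hits reduce neuron count versus DMSO baseline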). The method, boiled down:
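Neuron counts come from automated high-content imaging of Hoechst nuclei and MAP2/synaptophysin immunostaining at DIV 12, with loss of signal judged against DMSO. Cultures of rat cortical cells had glial growth arrested by AraC at DIV 5; chemical exposure began DIV 7.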

Read-out in assay [4]: Monokine induced gamma interferon (MIG), CXCL9 (gene 4283)
Put plainly: BSK_KF3CT_MIG: BioMAP Diversity Plus: KF3CT Assay for Monokine induced gamma interferon (MIG) Biomarker Activity (AID 2284248). The note with it: primary human keratinocytes with fibroblasts. The gist of the method:
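Human keratinocyte plus foreskin fibroblast primary co-culture dosed with test chemical for 24 h; MIG level measured by ELISA and fitted in the positive direction against DMSO as baseline.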

Read-out in assay [5]: Collagen I, COL1A1 (gene 1277)
Put plainly: BSK_hDFCGF_CollagenI: BioMAP Diversity Plus: hDFCGF Assay for Collagen I Biomarker Activity (AID 2284250). Conditions: primary human foreskin fibroblasts. The method, boiled down: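 Collagen I quantified by ELISA 24 h after chemical dosing of human dermal fibroblast primary cells, with parallel SRB staining (0.1%, TCA-fixed, 560 nm) for overt cytotoxicity.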

Read-out in assay [6]: Interferon-inducible T-cell alpha chemoattractant (ITAC), CXCL11 (gene 6373)
In words: BSK_hDFCGF_ITAC: BioMAP Diversity Plus: hDFCGF Assay for Interferon-inducible T-cell alpha chemoattractant (ITAC) Biomarker Activity (AID 2284251). The note with it: primary human foreskin fibroblasts. The method, boiled down: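 Measured by ELISA, the chemokine level serves as the endpoint in human skin fibroblast primary cultures 24 h after compound addition. Increases relative to DMSO-treated wells define activity.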

Read-out in assay [7]: Plasminogen activator inhibitor-1 (PAI1), SERPINE1 (gene 5054)
Put plainly: BSK_KF3CT_PAI1: BioMAP Diversity Plus: KF3CT Assay for Plasminogen activator inhibitor-1 (PAI1) Biomarker Activity (AID 2284252). The note with it: primary human keratinocytes with fibroblasts. The method, boiled down: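 PAI-1 levels quantified by ELISA after 24 h compound exposure of primary human skin keratinocytes co-cultured with fibroblasts. Activity is the gain relative to DMSO; cytotoxicity tracked in parallel cultures via SRB staining.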

Read-out in assay [8]: Interleukin-8 (IL8), CXCL8 (gene 3576)
Put plainly: BSK_KF3CT_IL8: BioMAP Diversity Plus: KF3CT Assay for Interleukin-8 (IL8) Biomarker Activity (AID 2284254). The note with it: primary human keratinocytes with fibroblasts. The method, boiled down: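 Human primary keratinocyte plus foreskin fibroblast co-culture dosed with test chemicals; IL-8 measured by ELISA 24 h after dosing. Activity fitted in the positive direction relative to DMSO negative control.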

Read-out in assay [9]: Interleukin 17F (IL17F), IL17F (gene 112744)
Put plainly: BSK_BT_xIL17F: BioMAP Diversity Plus: BT Assay for Interleukin 17F (IL17F) Biomarker Activity (AID 2284243). The note with it: primary human B cells with PBMC. The method, boiled down: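 B cell/PBMC co-culture (human primary), 24 h compound exposure; sIL-17F by Luminex xMAP; gain-of-signal fit vs DMSO baseline.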

Read-out in assay [10]: Actin alpha 1 (ACTA1), ACTA1 (gene 58)
Put plainly: BSK_MyoF_ACTA1: BioMAP Diversity Plus: MyoF Assay for Actin alpha 1 (ACTA1) Biomarker Activity (AID 2284244). The note with it: primary human lung fibroblasts. The method, boiled down:
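alpha-SMA levels read by ELISA against DMSO baseline, 24 h post-dose, in primary human lung fibroblasts. Parallel cultures stained with 0.1% SRB after 10% TCA fixation (560 nm) to flag overt cytotoxicity.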

Read-out in assay [11]: Interleukin 2 (IL2), IL2 (gene 3558)
In words: BSK_BT_xIL2: BioMAP Diversity Plus: BT Assay for Interleukin 2 (IL2) Biomarker Activity (AID 2284245). Conditions: primary human B cells with PBMC. The gist of the method:
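Secreted IL-2 was read by Luminex xMAP from B cells co-cultured with PBMC (human primary) 24 h post-dosing; activity was analysed as gain of signal relative to DMSO vehicle.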

Read-out in assay [12]: Basic fibroblast growth factor (bFGF), FGF2 (gene 2247)
Put plainly: BSK_MyoF_bFGF: BioMAP Diversity Plus: MyoF Assay for Basic fibroblast growth factor (bFGF) Biomarker Activity (AID 2284246). Conditions: primary human lung fibroblasts. The gist of the method: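 bFGF was measured by ELISA in primary human lung fibroblasts 24 h after chemical addition. Signal was analysed as positive-direction change relative to DMSO baseline.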

Read-out in assay [13]: Collagen IV, COL4A1 (gene 1282)
In words: BSK_MyoF_CollagenIV: BioMAP Diversity Plus: MyoF Assay for Collagen IV Biomarker Activity (AID 2284247). Conditions: primary human lung fibroblasts. The gist of the method: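 Collagen IV quantified by ELISA in human lung fibroblast cultures 24 h after chemical treatment, with DMSO as baseline. Parallel SRB staining (0.1% SRB after TCA fixation, 560 nm) flags overt cytotoxicity.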

Read-out in assay [14]: Vascular cell adhesion molecule 1 (VCAM1), VCAM1 (gene 7412)
In words: BSK_BF4T_VCAM1: BioMAP Diversity Plus: BF4T Assay for Vascular cell adhesion molecule 1 (VCAM1) Biomarker Activity (AID 2284249). The note with it: primary human bronchial epithelial cells with fibroblasts. The gist of the method:
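Cell-surface VCAM-1 quantified by ELISA after 24 h chemical exposure of human bronchial epithelial/dermal fibroblast co-cultures, with SRB staining in parallel wells for cytotoxicity; DMSO baseline, positive-direction fitting.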

Read-out in assay [15]: Monocyte Chemoattractant Protein-1 (MCP1), CCL2 (gene 6347)
In words: BSK_IMphg_MCP1: BioMAP Diversity Plus: IMphg Assay for Monocyte Chemoattractant Protein-1 (MCP1) Biomarker Activity (AID 2284253). Conditions: primary human endothelial cells with macrophages. The method, boiled down: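 ELISA readout of MCP-1 at 24 hours in IMphg co-cultures of venular endothelial cells and macrophages, normalised to DMSO; parallel cultures stained with sulforhodamine B for overt cytotoxicity.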

Read-out in assay [16]: Macrophage Inflammatory Protein-1 Alpha (MIP1a), CCL3 (gene 6348)
Put plainly: BSK_IMphg_MIP1a: BioMAP Diversity Plus: IMphg Assay for Macrophage Inflammatory Protein-1 Alpha (MIP1a) Biomarker Activity (AID 2284255). The note with it: primary human endothelial cells with macrophages. The gist of the method: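 MIP-1a protein levels were quantified by ELISA after 24 h treatment of human endothelial cell–macrophage co-cultures, compared with DMSO. Parallel cultures were fixed with TCA and stained with 0.1% SRB to gauge overt cytotoxicity.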

Read-out in assay [17]: Plasminogen activator inhibitor-1 (PAI1), SERPINE1 (gene 5054)
In words: BSK_MyoF_PAI1: BioMAP Diversity Plus: MyoF Assay for Plasminogen activator inhibitor-1 (PAI1) Biomarker Activity (AID 2284256).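 As to outcome: PAI-1 protein level measured by ELISA in fibroblast cultures; PAI-1 read 24 h after compound addition.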 The note with it: primary human lung fibroblasts. The method, boiled down:
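ELISA read-out of PAI-1 from primary human lung fibroblast cultures 24 h after dosing; gain-of-signal fit versus DMSO control.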

Read-out in the next assay: CD69, CD69 (gene 969)
Put plainly: BSK_IMphg_CD69: BioMAP Diversity Plus: IMphg Assay for CD69 Biomarker Activity (AID 2284257). Conditions: primary human endothelial cells with macrophages. The gist of the method: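 Readout is ELISA for CD69 in primary human venular endothelial cell/macrophage co-culture, taken at 24 h post-dosing. SRB staining of parallel cultures gauged overt cytotoxicity; signal increase versus DMSO defined activity.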

Read-out in assay [18]: Eotaxin 3, CCL26 (gene 10344)
In words: BSK_BF4T_Eotaxin3: BioMAP Diversity Plus: BF4T Assay for Eotaxin 3 Biomarker Activity (AID 2284258). The note with it: primary human bronchial epithelial cells with fibroblasts. The gist of the method: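 ELISA measurement of Eotaxin-3 after 24 h chemical exposure in a bronchial epithelial/dermal fibroblast co-culture, with DMSO as baseline. Parallel SRB staining (0.1% SRB after 10% TCA fixation, 560 nm) flagged overt cytotoxicity.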

Read-out in assay [19]: Monocyte Chemoattractant Protein-1 (MCP1), CCL2 (gene 6347)
Put plainly: BSK_BF4T_MCP1: BioMAP Diversity Plus: BF4T Assay for Monocyte Chemoattractant Protein-1 (MCP1) Biomarker Activity (AID 2284259). Conditions: primary human bronchial epithelial cells with fibroblasts. The gist of the method:
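MCP-1 ELISA readout taken 24 h after dosing in the BF4T system (bronchial epithelial cells plus dermal fibroblasts). Parallel SRB total-protein staining flagged cytotoxicity; DMSO served as baseline, positive fitting direction.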

Molecules are shown by their SMILES. Several values for one entry are separate records, joined by “and”; a condition that tells them apart may be missing. Equal values may be shown once. Records with an inconclusive call do not appear. Activity calls are given as the source filed them. The calls were made as follows, unless noted: active = hit-call score of the fitted dose curve at least 0.9, where 1 is the maximum; inactive = score below 0.9.

We go through nine compounds from PubChem BioAssay (EPA / NIEHS).

In the case of `C=CC(N)=O`, the compound was called inactive in assay [1], in assay [2] and in [3].
With `COc1ccc(O)c(C(C)(C)C)c1`, the result in assay [1], in assay [2], in assay [3], in assay [4], in assay [5] and in assay [6] was inactive. For the same compound, the result in [7] and in [8] was inactive.
Consider `O=C(O)C(F)(F)C(F)(F)C(F)(F)C(F)(F)C(F)(F)C(F)(F)C(F)(F)C(F)(F)F`, for which the outcome in assay [9], in [11], in assay [12], in [4], in [5] and in [15] was inactive. The result in [8], in [16] and in assay [17] was inactive. Further, the concentration at half-maximal activity (AC50) (commonly the midpoint of the concentration-response curve, whichever way the signal moves) in [10] was 30 µM (active) and 40.3 µM (active); in [13], 18.9 µM (active) and 13.9 µM (active); in assay [14], 12.9 µM (active) and 11 µM (active); in [6], 47.9 µM (active) and 47.8 µM (active); in [7], 48.2 µM (active) and 41.7 µM (active); in the assay with CD69, CD69 (gene 969), 49.9 µM (active) and 48.7 µM (active). The AC50 in [18] was 17 µM (active) and 15.5 µM (active); in assay [19], 21.7 µM (active) and 34.2 µM (active).
On to `CCOP(=S)(OCC)SCSC(C)(C)C`, for which the compound was classed as inactive in [1] and in assay [2]. Besides, in [3], the concentration at half-maximal activity (AC50) is 9.92 µM (active) and 25.5 µM (active).
With `O=S(=O)(O)C(F)(F)C(F)(F)C(F)(F)C(F)(F)C(F)(F)C(F)(F)F`, the result in [1], in [2], in assay [9], in assay [10], in [11] and in assay [12] was inactive. Moreover, the result in [13], in [4], in assay [14], in [5], in assay [6] and in [7] was inactive. The outcome in [15] was “inactive”; in assay [8] it was “inactive”; in assay [16], “inactive”; in [17] it was “inactive”; with CD69, CD69 (gene 969), “inactive”; in [18], “inactive”. Also, the outcome in assay [19] was inactive.
As for `ClC1=C(Cl)[C@]2(Cl)[C@@H]3[C@@H]4C[C@@H]([C@H]5O[C@@H]45)[C@@H]3[C@@]1(Cl)C2(Cl)Cl`, the AC50 in assay [1] is 15 µM (active); in [3], 25 µM (active).
For `CO/C=C(/C(=O)OC)c1ccccc1COc1cccc(C(F)(F)F)n1`, the figures for the AC50 in assay [1], in [2] and in assay [3] were 21.7 µM (active), 81.5 µM (active) and 0.935 µM (active), respectively.
For `ClC1=C(Cl)[C@]2(Cl)[C@@H]3[C@@H](Cl)[C@H]4O[C@H]4[C@@H]3C1(Cl)C2(Cl)Cl`, in that order: 30.3 µM (active), 35.9 µM (active) and 7.22 µM (active).
Take `Oc1c(Cl)c(Cl)c(Cl)c(Cl)c1Cl`: the result in [9] and in assay [11] was inactive. The AC50 in assay [10] is 10.3 µM (active); in assay [12] it was 33.5 µM (active); in [13] it was 30.6 µM (active); in assay [17] it was 7.45 µM (active).
